Hit rate of the full screen: of about 410,000 compounds, about 18,000 (4.4%) were called active. Another 7% or so got no clear call; they are omitted. The full list was thinned out, with actives kept by preference. Values without a mark were called inactive. Rule as the data show it: active = activity change below about -60%; inconclusive = no clear call, values can overlap the other calls; inactive = above about -39%.
Assay: qHTS Assay for inhibitors of the human cytomegalovirus (HCMV)
Details: HFF cells, HCMV-luciferase reporter, 72 h; at 57.5 µM; stronger effect = lower value
Summary of the method: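 Inhibition of viral replication was scored as loss of reporter luminescence in HFFs infected with HCMV-luciferase (MOI 1 PFU/cell) for 72 h; compounds tested at 2 doses, normalized to buffer and Salinomycin controls.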
In the case of `COC1=CCC2([N+](=O)[O-])CN(CC(=O)O)CC1([N+](=O)[O-])C2` (stereo unspecified), the activity change, negative = inhibition is reported as -16.1%.
In the case of `Cn1ccc(=Nc2ccc(NC(=O)c3ccc(N=c4ccn(C)c5ccc([N+](=O)[O-])cc45)cc3)cc2)cc1`, the activity change, negative = inhibition is reported as -96.1% (active).
Work on `O=C(NCc1ccccc1)C(=O)NCC(c1ccco1)S(=O)(=O)c1ccc(Cl)cc1` (stereo unspecified) yielded an activity change, negative = inhibition of -24.1%.
Compound `N#Cc1ccc(C(c2nnnn2CCc2ccccc2)N2CCCCCC2)cc1` (stereo unspecified) has an activity change, negative = inhibition of -31.2%.
With `CCOC(=O)CNC(=O)/C=C/c1c(Cl)cccc1Cl` the activity change, negative = inhibition was -12.3%.
`CCOC(=O)C(C)n1cnc2scc(-c3ccc(C)c(C)c3)c2c1=O` (stereo unspecified) showed an activity change, negative = inhibition of -39.3%.
Compound `c1cncc(CNC2=NCCC2)c1` has an activity change, negative = inhibition of 46.1%.
In the case of `CC(C)(C)OC(=O)N1CCC(c2c(C(=O)NCc3ccccn3)cnn2-c2ccc(F)cc2)CC1`, the activity change, negative = inhibition is reported as 14.7%.
Work on `CCS(=O)(=O)c1nc(S(=O)(=O)c2ccc(C)cc2)c(NCc2ccc(Cl)cc2)s1` yielded an activity change, negative = inhibition of -5.88%.
For `O=c1c(=O)n(Cc2c(F)cccc2Cl)ccn1Cc1ccccc1`, the activity change, negative = inhibition was -4.43%.
`COc1ccc(CN2CCCCC2C)cc1OC` (stereo unspecified) gave an activity change, negative = inhibition of 13.3%.
For `O=C(CCCN1C(=O)/C(=C/c2ccco2)SC1=S)Nc1ccccc1`, the activity change, negative = inhibition was -96.7% (active).
Work on `Cc1cccc(N2CCN(C(=O)CCSCc3ccccc3F)CC2)c1C` yielded an activity change, negative = inhibition of 11.2%.
In the case of `Cc1cc(N2C(=O)C(=O)/C(=C(/O)c3ccccc3)C2c2cccc(Br)c2)no1` (stereo unspecified), the activity change, negative = inhibition is reported as -20.6%.
For `C=CCNC(=S)NNC(=O)c1ccc(Br)o1`, the activity change, negative = inhibition was -7.15%.
For `Cc1ccc(S(=O)(=O)N(C)C)cc1NC(=O)CN1c2cccc3cccc(c23)S1(=O)=O`, the activity change, negative = inhibition was -17.7%.
With `CCn1cc(C(=O)N2CC=C(c3ccccc3)CC2)c(=O)c2ccc(C)nc21` the activity change, negative = inhibition was -108% (active).
`CCc1cc2c(cc3c(=O)n(CC(=O)N4CCN(c5cc(Cl)ccc5C)CC4)nc(CC)n32)s1` showed an activity change, negative = inhibition of 12.7%.
For `COc1ccccc1N(C)S(=O)(=O)c1ccc(Cl)c(C(=O)Nc2ccncc2)c1`, the activity change, negative = inhibition was -67.6% (active).
Work on `COc1cccc2c1cc1c(=O)n(CC(=O)N3CCN(c4ccccc4)CC3)nc(C)n12` yielded an activity change, negative = inhibition of 3.76%.
`Cc1cc(C)cc(NC(=O)Cc2csc(C)n2)c1` gave an activity change, negative = inhibition of 53.8%.
For `CCOc1ccccc1CNC(=O)Nc1cn(CC(C)C)c(=O)c2ccccc12`, the activity change, negative = inhibition was -2.27%.
For `NC(=O)c1ccc(N2CCCC2)nc1`, the activity change, negative = inhibition was 9.29%.
With `C#Cc1ccc(NC(=O)C2(C)CCN2C(=O)Cc2ccc(-c3ccccc3)cc2)cc1` (stereo unspecified) the activity change, negative = inhibition was -83.5% (active).
In the case of `COc1ccc2c(c1)c(=Cc1ccc(N(C)C)cc1)c1cc(-c3ccccc3)[n+](C)n12`, the activity change, negative = inhibition is reported as -99.1% (active).
Work on `OCC1(CCc2ccccc2)CCN(Cc2ccc3nsnc3c2)CC1` yielded an activity change, negative = inhibition of 13.2%.
With `Oc1c(C(c2ccc(F)cc2)N2CCN(Cc3ccccc3)CC2)sc2nc(-c3ccco3)nn12` (stereo unspecified) the activity change, negative = inhibition was -3%.
In the case of `Cc1c(CNC(C)c2ccccc2)c(C(=O)O)c(C)n1Cc1c(F)cccc1Cl` (stereo unspecified), the activity change, negative = inhibition is reported as -11%.
`O=C(OCCOc1ccccc1F)c1cc(S(=O)(=O)N2CCOCC2)ccc1F` showed an activity change, negative = inhibition of -18%.
For `O=C(CSc1nnc(CNC(=O)c2ccc(F)cc2)o1)Nc1ccc2c(c1)OCO2`, the activity change, negative = inhibition was -6.33%.
`CCOc1ccccc1C(=O)NCC(c1ccc(N(C)C)cc1)N1CCCC1` (stereo unspecified) showed an activity change, negative = inhibition of -6.83%.
`COc1ccccc1C(=O)OCC(=O)NCCNC(=O)COC(=O)c1ccccc1OC` gave an activity change, negative = inhibition of -25.9%.
In the case of `O=C(OCCOc1ccccc1Cl)c1cc(S(=O)(=O)N2CCCCC2)ccc1N1CCOCC1`, the activity change, negative = inhibition is reported as -69.8% (active).
`CCOC(=O)c1c(C)[nH]c(CCC(=O)Nc2ccc(OC)c(OC)c2)c1C` gave an activity change, negative = inhibition of 41.8%.
`COC(=O)c1c(C)oc(C)c1S(=O)(=O)NCc1ccc(Cl)cc1` showed an activity change, negative = inhibition of -3.12%.
Compound `COc1cc(NC(=O)c2cc(C3CC3)nc3c2c(C)nn3-c2ccccc2)cc(OC)c1` has an activity change, negative = inhibition of -30%.
For `Fc1ccc(OCc2nn3c(Cn4nnc5ccccc54)nnc3s2)cc1`, the activity change, negative = inhibition was -1.96%.
`Cc1cc2nc(NC(=O)c3ccc(S(=O)(=O)N4CCOCC4)cc3)sc2cc1C` showed an activity change, negative = inhibition of 3.59%.
With `O=C(Nc1ccccc1Cl)N1CCN(c2ccc3nncn3n2)CC1` the activity change, negative = inhibition was -11.9%.
`COc1ccc(OC)c(NC(=O)CSc2nc3ccccc3nc2N2CCCCC2)c1` showed an activity change, negative = inhibition of 19.8%.
In the case of `Cc1cccc(NC(=O)N2CCC(CN3CCc4ccccc4C3)CC2)c1C`, the activity change, negative = inhibition is reported as 7.59%.
With `Cc1cccc(NC(=O)C2CCCN2S(=O)(=O)c2cccc3nsnc23)c1C` (stereo unspecified) the activity change, negative = inhibition was 31.6%.
Compound `CCCOc1ccc(NC(=O)CC2C(=O)N(c3ccccc3)C(=O)N2Cc2ccco2)cc1` (stereo unspecified) has an activity change, negative = inhibition of 38.3%.
In the case of `CCOC(=O)C1=NOC(Cn2cc(C(C)=O)c(=O)[nH]c2=O)C1` (stereo unspecified), the activity change, negative = inhibition is reported as 10%.
Work on `CCn1c(CC(=O)Nc2ccc(C)cc2)nnc1SCC(=O)Nc1nc(C)cs1` yielded an activity change, negative = inhibition of 28.7%.
In the case of `CN1OC[C@@H]2CN(S(=O)(=O)c3cccc(C(F)(F)F)c3)[C@H](c3ccc(-c4cc5ccccc5o4)cc3)C[C@@H]21`, the activity change, negative = inhibition is reported as -67.9% (active).
In the case of `CC1=C(c2ccc(F)cc2)S(=O)(=O)N=C1N1CCC(C(=O)NCCc2ccccc2C)CC1`, the activity change, negative = inhibition is reported as -1.97%.
`COc1ccc(C2=CC(c3ccccc3Cl)n3nc(-c4ccc(Cl)cc4)nc3N2)cc1` (stereo unspecified) gave an activity change, negative = inhibition of -32.6%.
For `S=C(NCc1ccc(Cl)cc1)NC12CC3CC(CC(C3)C1)C2`, the activity change, negative = inhibition was -100% (active).
Work on `COc1ccccc1NC(=O)C1=C(C)Nc2nc(SCC(=O)c3ccc(C)cc3)nn2C1c1ccccc1C` (stereo unspecified) yielded an activity change, negative = inhibition of -1.97%.
In the case of `CCOC(=O)c1oc2ccc(S(=O)(=O)n3nc(-c4ccccc4OC)cc3N)cc2c1C`, the activity change, negative = inhibition is reported as 0.413%.
`Cc1nn(C)cc1/C=C1\CCC/C(=C\c2cn(C)nc2C)C1=O` showed an activity change, negative = inhibition of -22.6%.
In the case of `CCNS(=O)(=O)c1ccc(NC(=O)CSc2nc(-c3ccco3)cc(C(F)(F)F)n2)cc1`, the activity change, negative = inhibition is reported as 19.7%.
With `COc1ccc(/C=C/c2noc(-c3ccccc3O)n2)cc1OC` the activity change, negative = inhibition was 63.9%.
For `CCCC(=O)Nc1ccc(NC(=O)c2sc3ccccc3c2Cl)cc1`, the activity change, negative = inhibition was 0.957%.
For `Cc1nc(CNS(=O)(=O)c2cc([N+](=O)[O-])ccc2C)cs1`, the activity change, negative = inhibition was 17.1%.
For `Cc1cc(NC(=O)CCC(=O)N(c2cccc(F)c2)C(C(=O)NC2CCCC2)c2ccncc2)no1` (stereo unspecified), the activity change, negative = inhibition was -19.9%.
`Cc1c(NC(=S)NC(=O)CCc2ccccc2)c(=O)n(-c2ccccc2)n1C` gave an activity change, negative = inhibition of -11.5%.
Work on `O=C(c1ccco1)N1CCN(C(=O)C2CCCN(S(=O)(=O)c3cccc4nsnc34)C2)CC1` (stereo unspecified) yielded an activity change, negative = inhibition of -12.2%.
`COc1cc(CN(C(=O)c2ccccc2Br)c2ccccn2)cc(OC)c1OC` showed an activity change, negative = inhibition of -1.41%.
In the case of `COc1ccc(CCNC(=O)CCc2c(C)nc3c(c(C)nn3-c3ccc(C)c(C)c3)c2C)c(OC)c1OC`, the activity change, negative = inhibition is reported as 22.2%.
`COc1cccc(N2CC(NC(=O)/C=C\c3ccccc3)CC2=O)c1` (stereo unspecified) gave an activity change, negative = inhibition of 81.9%.
`O=c1cc2nc(-c3ccccc3)nc(SCCOc3ccc(Cl)cc3)n2[nH]1` gave an activity change, negative = inhibition of 5.21%.
With `CN(C(=O)COC(=O)Cn1cnc2c1c(=O)n(C)c(=O)n2C)C1(C#N)CCCCC1` the activity change, negative = inhibition was 40.8%.
For `COc1ccc(C(=O)N2CCN(c3ncccn3)CC2)cc1S(=O)(=O)N1CCOCC1`, the activity change, negative = inhibition was 63%.
In the case of `CCCOc1ccc(N2CC(C(=O)Nc3ccccn3)CC2=O)cc1` (stereo unspecified), the activity change, negative = inhibition is reported as 6.17%.
`O=C(Nc1cc(Cl)ccc1N1CCOCC1)c1ccc(N2CCCC2=O)cc1` gave an activity change, negative = inhibition of -3.06%.
`C=CCC[C@@H](CCCCC)OC(=O)/C=C/[C@@H](O)[C@H](O)C[C@H](O)CC=C` gave an activity change, negative = inhibition of -0.272%.
`Cc1scc(C(=O)NNC(=S)NCC(C)C)c1C` showed an activity change, negative = inhibition of -1.28%.
`CC(=O)c1nn(-c2ccc(OC(F)(F)F)cc2)nc1Nc1ccccc1` gave an activity change, negative = inhibition of -19.8%.
With `COC(=O)c1ccc(NC(=O)c2cnn(-c3ccc(Cl)cc3)c2C2CCN(C(=O)OC(C)(C)C)CC2)cc1` the activity change, negative = inhibition was 0% (active).
In the case of `CC(C)Oc1ccc(CNC(=O)C2CCN(c3nc4ccccc4n(C)c3=O)CC2)cc1`, the activity change, negative = inhibition is reported as 3.39%.
With `C/C(=N/NC(=O)CC(=O)N/N=C(\C)c1ccc([N+](=O)[O-])cc1)c1ccc([N+](=O)[O-])cc1` the activity change, negative = inhibition was -9.56%.
`CCc1ccc(NC(=O)CN2C(=O)C(c3ccccc3)=NC23CCCCCC3)cc1` gave an activity change, negative = inhibition of 16.1%.
`Cc1ccc(OCC(=O)OCc2cc(=O)n3nc(C4CC4)sc3n2)cc1C` gave an activity change, negative = inhibition of -1.4%.
For `O=C(Nc1ccc(OCC(=O)N2CCOCC2)cc1)c1cc(F)c(F)cc1Cl`, the activity change, negative = inhibition was 4.25%.
In the case of `O=C1C(=O)N(CC2COc3ccccc3O2)c2ccccc21` (stereo unspecified), the activity change, negative = inhibition is reported as -62.4% (active).
`Cc1ccc(C(=O)Nc2nc(-c3ccccc3)ns2)cc1` showed an activity change, negative = inhibition of 27%.
`COc1cc(NC(=O)CSc2nc3nc(C)c(Cc4ccc(C)cc4)c(C)n3n2)cc(OC)c1OC` gave an activity change, negative = inhibition of 0%.
Work on `Nc1ncc(S(=O)(=O)Nc2ccc(OC(F)(F)F)cc2)cn1` yielded an activity change, negative = inhibition of 4.7%.
`Cc1nc(SCC(=O)N2CCN(c3ccccc3)CC2)[nH]c(=O)c1C` gave an activity change, negative = inhibition of 17.7%.
`COc1ccc(NC(=O)c2cc(=O)[nH]c3ccccc23)cc1S(=O)(=O)N1CCOCC1` gave an activity change, negative = inhibition of 9.13%.
In the case of `CCOC(=O)CSC1=C(C#N)C(c2sccc2C)CC(=O)N1` (stereo unspecified), the activity change, negative = inhibition is reported as -85.4% (active).
With `CCOc1ccc(-c2cc3nc(C4CCN(C(=O)OC(C)(C)C)CC4)c(C(=O)Nc4cccc(CC)c4)cn3n2)cc1` the activity change, negative = inhibition was -18.2%.
In the case of `CN(C)CCNC(=O)c1cccc(-c2cnc3c(NC=O)cc(-c4cccc(C(F)(F)F)c4)cn23)c1`, the activity change, negative = inhibition is reported as -61.3% (active).
For `COc1ccc(C)cc1NC(=O)CCc1c(C)nn(-c2ccc(N3CCOCC3)nn2)c1C`, the activity change, negative = inhibition was 39.1%.

— PubChem BioAssay AID1259415 (National Center for Advancing Translational Sciences (NCATS), 2018)
% is scaled to controls: 0 for no effect and ±100 for the full control effect.
